From PubChem BioAssay (NCATS)
Records with an inconclusive call do not appear. Active and inactive are the calls of the source. Calls follow the shape of the dose curve; as a rule, active = well fitted curve in the direction sought with a large enough effect; inconclusive = small, poorly fitted or top-dose-only effect, or another doubt; inactive = no such curve, though single readings can be large; an effect the other way counts as inactive or inconclusive.

Tests used:
[1] = qHTS assay for measurement of the activity of small molecule inhibitors on Zika virus induced Caspase-3 activity in human iPSC derived neural progenitor cells (hNPCs) (AID 1224857); conditions: hNPCs ZIKV-induced caspase-3/7, Caspase-Glo luminescence, 6 h; series mostly up to 45.7 µM; also: % of control where 0% means no effect; nearly all actives have a fitted effect of over 65% in size
Summary of the method: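 Caspase-3/7 induction by a 6-hour ZIKV infection was quantified with a luminescent Caspase-Glo 3/7 reagent incubated 30 minutes at room temperature. Compounds were preincubated with hNPCs for 1 hour; inhibition was calculated against uninfected and infected control wells.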

[2] = qHTS assay for measurement of the activity of small molecule inhibitors on Zika virus induced Caspase-3 activity in human astrocytoma cells (AID 1224859); conditions: SNB-19 ZIKV-induced caspase-3/7, luminescence, 6 h; series mostly up to 45.7 µM;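 also: plate controls were ZIKV-infected untreated cells for no effect and uninfected cells for full effect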
Summary of the method: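 In SNB-19 cells plated at 250 cells/well and grown 16-20 h, compounds were applied 1 h before ZIKV (2 FFU/cell). Six hours later caspase-3/7 luminescence was recorded.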

[3] = qHTS assay to identify small molecule inhibitors of chordoma cells - UCH-1 (AID 1259355); conditions: UCH-1 chordoma viability, CellTiter-Glo, 48 h, combination, with auranofin plus four topoisomerase inhibitors; series mostly up to 46.1 µM; also: % is scaled to controls: 0 for no effect and ±100 for the full control effect; nearly all actives have a fitted effect of over 55% in size
Summary of the method: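 Cells (800/well) were seeded and left overnight at 37 C, 5% CO2, then treated with drugs at 15 concentrations plus a combination mix of auranofin, camptothecin, doxorubicin, rubitecan and topotecan. Viability after 48hr was read by CellTiter-Glo luminescence.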

[4] = qHTS assay to identify small molecule inhibitors of chordoma cells - UCH-2 (AID 1259356); conditions: UCH-2 chordoma viability, CellTiter-Glo ATP luminescence, 48 h; series mostly up to 46.1 µM; also: % is scaled to controls: 0 for no effect and ±100 for the full control effect

Measured: activity change, negative = inhibition

O=C1c2ccccc2C(=O)C1c1ccc(Br)cc1
inactive: all assays above

CC(=O)OCC(COC(C)=O)OC(C)=O
inactive: all assays above

NC(=O)NS(=O)(=O)c1ccc(N)cc1
inactive: all assays above

CN1C(C)(C)CCCC1(C)C
inactive: all assays above

C=CCOc1ccccc1OCC(O)CNC(C)C (stereo unspecified)
inactive: all assays above

O=c1[nH]c2cc(C(F)(F)F)c(N3CCOCC3)cc2n(CP(=O)(O)O)c1=O
inactive: all assays above

O=S1(=O)OC(c2ccc(O)cc2)(c2ccc(O)cc2)c2ccccc21
inactive: all assays above

O=C(O)CCCc1ccccc1
inactive: all assays above

CC(O)CCCCn1c(=O)c2c(ncn2C)n(C)c1=O (stereo unspecified)
inactive: all assays above

Cn1c(=O)c2c(ncn2CCO)n(C)c1=O
inactive: all assays above

CCN(CC)CCc1nc(-c2ccccc2)no1
inactive: all assays above

CC(C(=O)O)c1ccc2c(c1)Cc1cccnc1O2 (stereo unspecified)
inactive: all assays above

COc1ccccc1OCC(O)CO (stereo unspecified)
inactive: all assays above

CCCCCCCCCCCCCCCCCCO
inactive: all assays above

CC(=O)N[C@H]1[C@H]([C@H](O)[C@H](O)CO)OC(C(=O)O)=C[C@@H]1N=C(N)N
inactive: all assays above

O=C1C(c2[nH]c3ccccc3c2O)=Nc2ccccc21
inactive: all assays above

CC(C)NC[C@@H](O)COc1ccc(CC(N)=O)cc1
inactive: all assays above

CN1CC(=O)NC1=N
inactive: all assays above

CC(C)(C)C(=O)OCOC(=O)[C@@H]1N2C(=O)[C@@H](NC(=O)[C@H](N)c3ccccc3)[C@H]2SC1(C)C
inactive: all assays above

Cc1cccc(Nc2ccccc2C(=O)O)c1C
inactive: all assays above

NC(N)=NCCN1CCCCCCC1
inactive: [1] 6.93% [at 0.568 µM] | [2] -3.82% [at 0.568 µM] | [3] | [4]

Cc1c(NC(=O)c2cccnc2)c(=O)n(-c2ccccc2)n1C
inactive: all assays above

C=CCN1C[C@H](C(=O)N(CCCN(C)C)C(=O)NCC)C[C@@H]2c3cccc4[nH]cc(c34)C[C@H]21
inactive: all assays above

COC(=O)c1ccccc1C(=O)c1ccc(OCCN2CCCCC2)cc1
inactive: all assays above

CN[C@@H]1[C@H](O)[C@H](NC)[C@H]2O[C@@]3(O)C(=O)C[C@@H](C)O[C@H]3O[C@@H]2[C@H]1O
inactive: all assays above

CC(=O)N(CC(O)CO)c1c(I)c(C(=O)NCC(O)CO)c(I)c(C(=O)NCC(O)CO)c1I (stereo unspecified)
inactive: all assays above

Cc1c(Cn2ccnc2)c2ccccc2n1CCC(=O)O
inactive: all assays above

Cc1c(N(C)C)c(=O)n(-c2ccccc2)n1C
inactive: all assays above

O=C1CC[C@@H](C(=O)O)N1
inactive: all assays above

COc1ccccc1Oc1c(NS(=O)(=O)c2ccc(C(C)(C)C)cc2)nc(-c2ncccn2)nc1OCCO
inactive: all assays above

NCc1ccc(S(N)(=O)=O)cc1
inactive: all assays above

CC(C)CCCC(C)CCCC(C)CCCCC(C)CCCC(C)CCCC(C)C (stereo unspecified)
inactive: all assays above

CC1(C)[C@@H](OC(=O)CCC(=O)O)CC[C@]2(C)[C@H]3C(=O)C=C4[C@@H]5C[C@@](C)(C(=O)O)CC[C@]5(C)CC[C@@]4(C)[C@]3(C)CC[C@@H]12
inactive: all assays above

CC(C)=CCC[C@@](C)(O)[C@H]1CC=C(C)CC1
inactive: all assays above

CN[C@@H]1[C@@H](O)[C@@H](O[C@@H]2[C@H](O)[C@H](O[C@H]3OC(CN)=CC[C@H]3N)[C@@H](N)C[C@H]2N)OCC1(C)O (stereo partly specified)
inactive: all assays above

CCOC(=O)[C@H](CCc1ccccc1)N[C@@H](C)C(=O)N1CCC[C@H]1C(=O)O
inactive: all assays above

Cc1ccc(S(=O)(=O)NC(=O)NC2CCCCC2)cc1
inactive: all assays above

C[N+]1(C)CCCC(OC(=O)C(O)(c2ccccc2)c2ccccc2)C1 (stereo unspecified)
inactive: all assays above

Cc1c(NC(C)C)c(=O)n(-c2ccccc2)n1C
inactive: all assays above
